Data published in PubChem BioAssay AID624331 (National Center for Advancing Translational Sciences (NCATS), 2012).
Inconclusive results are not listed. Unmarked numbers belong to inactive results. Active and inactive are the calls of the source. Calls come from the whole dose curve; as a rule, active = well fitted activation curve with a large enough effect; inconclusive = small, poorly fitted or top-dose-only effect; inactive = no such curve, though single readings can be large or run the other way.

Test: qHTS assay for re-activators of p53 using a Luc reporter: Hit Validation with no p53 Expressed; for activity change, positive = activation: 0% is about no effect
Conditions: p53-null cells, luciferase reporter counter-screen; series mostly up to 46.1 µM; activity change, positive = activation: at the top concentration
Outline: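 Counter-screen of primary hits in a cell line not transfected with p53, in Opti-MEM with 10% FBS; compounds at several concentrations (10 mM stock, 1:5; top 46.1 µM in well), 24 h at 37 deg C, 5% CO2. Luminescence read after 10 min with Amplite reagent.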
Potency is the fitted concentration of half-maximal effect.

Row | Structure (SMILES) | activity change, positive = activation | Potency
1 | CC(C)CCn1cnc2c(cnn2-c2ccc(F)cc2)c1=O | 30% | 
2 | COc1ccc(-c2nnc(SCC(=O)/C(C#N)=C(\C)N)o2)cc1 | 13.7% | 
3 | O=C(Nc1cccnc1)c1ccc([N+](=O)[O-])s1 | -52.7% | 
4 | O=c1[nH]c2ccc(N/C(=N/S(=O)(=O)c3ccccc3)c3ccccc3)cc2[nH]1 | -30.8% | 
5 | CC(C)CCn1cnc2c(sc3nc4c(cc32)CSC(C)(C)C4)c1=O | 33% | 
6 | CC(C)C(=O)OCC(=O)Nc1ccc(N=Nc2ccccc2)cc1 | 34.9% | 
7 | Cc1cc(C(=O)COC(=O)c2ccc(O)cc2)c(C)n1CC(F)(F)F |  | 20.6 µM (active)
8 | COCc1[nH]nc2c1C(c1cccc(OC)c1)C(C#N)=C(N)O2 (stereo not given) | -20.5% | 
9 | CC(Cc1ccccc1)NC(=O)c1ccc([N+](=O)[O-])cc1 (stereo not given) | 49.8% | 
10 | Cc1ccsc1/C=C(\C#N)C(=O)Nc1c(C)n(C)n(-c2ccccc2)c1=O | -39.4% | 
11 | COc1ccc(N2CCN(C(=O)COC(=O)c3ccc(OC(F)F)cc3)CC2)cc1 | 16.1% | 
12 | O=C(CNC(=O)c1cccc(F)c1)N/N=C/c1cc(Br)ccc1OC(=O)/C=C/c1ccco1 | -30.7% | 
13 | Cc1cc(NC(=O)c2ccco2)sc1C | -3.27% | 
14 | O=C(NCCCc1ccccc1)c1cc(COc2c(F)cccc2F)on1 | 18.1% | 
15 | O=C(CSc1nnc(-c2ccc(O)cc2)o1)Nc1ccc2c(c1)OCCO2 | 67.2% | 
16 | C#CCn1c(=NC(=O)c2cccs2)sc2cccc(OCC)c21 | -22.2% | 
17 | NC(=NCc1ccccc1)c1cccc([N+](=O)[O-])c1 | -33.5% | 
18 | Cn1c(-c2ncc(F)cc2F)cc2onc(-c3c(F)cccc3Cl)c2c1=O | 66.8% | 
19 | Oc1cccc2c(NC(=S)Nc3ccc(OC(F)F)cc3)cccc12 | -10.6% | 
20 | O=C(Nc1ccccc1Cl)c1ccc2c(=O)n3c(nc2c1)CCC3 | 6.48% | 
